# PINK1 modulator = PINK1 expression modulation. PINK1 immunofluorescence, high-content cytometry, 24 h. Potency, µM (doses to about 76.6 µM), inactives show at the top dose activation (PINK1 increase), usual class: activators. 410,000 tested, 0.2% active; active means well fitted activation curve with a large enough effect; inconclusive means small, poorly fitted or top-dose-only effect; cell line not stated here; further: % of control where 0% means no effect; nearly all actives have a fitted effect of over 65% in size
#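 A stable cell line was treated with compounds at 5 concentrations for 24 hours, with CCCP as control. PINK1 levels and mitochondrial localization were measured by immunofluorescence with mitochondrial, cell and nuclear markers after fixation, read by laser-scanning cytometry.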
# KB-V1 cytotox = KB-V1 MDR subline cytotoxicity; KB-V1 MDR cells viability, CellTiter-Glo, 72 h; Potency, µM (doses to about 46.1 µM), actives largely listed as cytotoxic; 400,000 tested, 3.4% active; further: on the % scale 0 is the no-effect control and ±100 the full control effect; nearly all actives have a fitted effect of over 60% in size
#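 KB-V1 cells (P-gp-expressing MDR subline of KB-3-1) in phenol-red-free DMEM with 10% FBS were exposed to library compounds over a concentration series for 72 h at 37 degrees C. Viability read by CellTiter-Glo luminescence; concentration-effect curves fitted after normalization.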
# SW480 rereplic = inducers of DNA re-replication in SW480 colon cancer cells; 340,000 tested, 1.8% active; SW480 DNA re-replication, Hoechst DNA content imaging, 48 h; Potency, µM (titrated, usually from 46.1 µM), inactives show at the top dose re-replication activation, most hits filed as activators; further: % of control where 0% means no effect; nearly all actives have a fitted effect of over 55% in size
#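 Quantitative HTS format with DMSO vehicle controls; 48 hr drug incubation at 37 C, then 40 min Hoechst staining and scanning imager measurement at 405 nm excitation.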
# KB-3-1 cytotox = KB-3-1 parental cell cytotoxicity. KB-3-1 viability, CellTiter-Glo ATP luminescence, 72 h. Potency, µM (series often up to 46.1 µM), usual class: cytotoxic. 400,000 tested, 1.4% active; further: on the % scale 0 is the no-effect control and ±100 the full control effect; nearly all actives have a fitted effect of over 60% in size
#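 Cells are dispensed, compounds pinned in, plates held at 37 °C for 72 h, then CellTiter-Glo is added and luminescence read after 10 minutes. Cell line: parental KB-3-1 in phenol-red-free DMEM, 10% FBS.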
# MCF10A rereplic = DNA re-replication induction in MCF 10a cells | MCF 10A DNA re-replication, Hoechst nuclear intensity, 48 h | Potency, µM (top dose mostly 46.1 µM), for the others: top-dose activity, positive = re-replication, usual class: activators | 350,000 tested, 2.9% active | AID 624296; further: % of control where 0% means no effect; nearly all actives have a fitted effect of over 50% in size
# * marks the source's active call; other numbers are inactive results; i = inactive; ? = inconclusive; . = no result given; ! = not confirmed by another sample; [ ] = remark or other dose. Hits are enriched below; roughly 6.7% of the tested compounds scored in any of these assays. Unless noted, the call rests on the fitted dose curve; in most records, active means well fitted curve in the direction sought with a large enough effect; inconclusive means small, poorly fitted or top-dose-only effect, or another doubt; inactive means no such curve, though single readings can be large; an effect the other way counts as inactive or inconclusive. Potency means the concentration at half of the fitted maximal effect.
SMILES,PINK1 modulator,KB-V1 cytotox,SW480 rereplic,KB-3-1 cytotox,MCF10A rereplic
Cc1c(C(=O)Nc2ccccc2N2CCN(C)CC2)oc2ccc(F)cc12,0.9%,?,?,16.4µM*,?
O=C(CCC(=O)OCC(=O)c1ccccc1)Nc1cccc2cccnc12,.,i,18.4µM*,i,16.4µM*
Cc1cccc(NC(=O)CSc2nnc([C@@H]3CCCN3C(=O)OC(C)(C)C)o2)c1C,7.2%,?,1.1%,20.6µM*,5.5%
CCC(CO)[n+]1c(C)cc(/C=C2\Sc3ccccc3N2Cc2ccccc2)cc1C (stereo not drawn),11.2µM*,i,?,1.64µM*,?
O=C(Cn1cc(C(F)(F)F)ccc1=O)Nc1ccc2c(c1)OCO2,-1.2%,i,.,i,.
N#Cc1c(C(F)(F)F)cc(=O)n2c1[nH]c1ccccc12,?,i,?,i,18.4µM*
O=C(Nc1cnn(Cc2ccc(F)cc2)c1)c1noc2c1CCCC2,0.8%,i,26.0%,?,4.61µM*
OC(COc1cccc2ccccc12)CN1CCN(c2cccc(Cl)c2)CC1 (stereo not drawn),3.3%,i,14.1%,i,25.9µM*
CCN(c1ccccc1)S(=O)(=O)c1cc(C(=O)Nc2cccc(Cl)c2)ccc1F,10.8%,20.6µM*,?,?,?
Cc1ccc(O/C=C2/Nn3c(nnc3-c3cc(-c4ccccc4)n[nH]3)S2)cc1,-0.6%,i,.,i,.
COc1cc(NC(=O)c2nccn2C)cc(C(=O)Nc2cccc(C(F)(F)F)c2)c1,7.5%,4.11µM*!,?,i,5.6%
Cc1ccc(NC(=O)c2cccc(C(=O)OC(C)C)n2)c(Br)c1,4.8%,i,-12.6%,i,12.8%
O=C(NCCc1ccccc1)C1CCN(c2nc3ccccc3o2)CC1,3.3%[38.3 µM],i,-1.7%,i,-11.0%
COc1ccc(-c2nn(-c3ccccc3)cc2C2NC(=O)NC(C)=C2C(=O)OC(C)C)cc1Cl (stereo not drawn),-5.2%,i,.,?,.
COc1ccc(Cl)cc1NC(=O)CSc1ccc(-c2sc(C)nc2C)nn1,4.7%,.,.,.,.
Cc1nn(C)cc1C(=O)/C=C/c1ccc([N+](=O)[O-])cc1,-2.6%,?,?,?,?
COc1cccc(NC(=O)C(c2ccccc2)N2CCCC2)c1 (stereo not drawn),-1.2%,?,-1.7%,i,0.3%
CC(C)OC(=O)c1c(F)c(F)c(N2CCOCC2)c(F)c1F,.,i,0.9%,i,3.26µM*
COC(=O)c1ccc2nc(-c3ccc(OC)c(OC)c3)c(CC3CCCCC3)n2c1,6.4%,i,.,?,.
C[C@@H]1CN([C@H](C)CO)C(=O)CCCn2nncc2CO[C@@H]1CN(C)S(=O)(=O)c1ccc(-n2cccn2)cc1,3.6%,i,.,i,.
Cc1cc2cc(C=C(C#N)C#N)c(Cl)nc2cc1C,0.4%,i,?,i,18.4µM*
CCOC(=O)C1=C(C)N(C[C@@H]2CC[C@@H](Cc3ccc(-c4ccccc4)cc3)O2)C(=O)NC1c1ccc(C(F)(F)F)cc1 (stereo partly drawn),1.9%,i,?,i,-20.3%
O=C(NCCc1ccccc1)c1ccc2c(c1)N(Cc1ccc(Cl)cc1)C(=O)CS2,-1.1%,i,.,23.1µM*,.
FC(F)(F)c1cccc(N2CCN(c3ccc4nnc(-c5ccccc5)n4n3)CC2)c1,7.2%[38.3 µM],16.4µM*,6.1%,i,?
N#Cc1cc(O)c(-n2nnc3ccccc32)cc1C#N,-1.3%,i,-12.4%,i,15.8%
SMILES,PINK1 modulator,KB-V1 cytotox,SW480 rereplic,KB-3-1 cytotox,MCF10A rereplic
CCOc1ccccc1NC(=O)CCSc1nc2n[nH]c(C)c2c(=N)n1-c1ccccc1Cl,7.2%[38.3 µM],?,?,i,13µM*
CCOc1ncccc1C(=O)N1CCN(c2cc(Cl)ccc2C)CC1,0.5%,0.82µM*,0.651µM*,2.06µM*,14.6µM*
CCOc1ccc(CCNC(=O)CN(C)S(=O)(=O)c2cccs2)cc1OCC,-1.8%,4.61µM*,1.0%,i,6.3%
O=C(Nc1ccccc1N1CCOCC1)c1ccc2ccccc2c1,-1.6%,i,26.2%,i,6.9%
CCOC(=O)C1(C)CCCN(C(=O)C(c2ccccc2)c2ccccc2)C1 (stereo not drawn),1.6%,i,.,i,.
CNc1c(Cl)cc(C=O)cc1Cl,0.5%,i,.,?,.
CCOC(=O)C1=C(C)NC(C)=C(C(=O)OCC)C1c1ccc(OC)c(OC)c1,4.3%,i,.,i,.
CN1CCN(c2ccc([N+](=O)[O-])cc2C(=O)c2ccc(Cl)cc2)CC1,5.6%,4.61µM*,8.2µM*,2.31µM*,11.6µM*
Fc1cccc2sc(Nc3nc4cc5c(cc4s3)OCO5)nc12,0.3%,i,-10.3%,i,10.3µM*
O=C(Nc1ccc2ncccc2c1)c1cccc(Br)c1,1.2%,i,-76.3%,i,-1.4%
CC(NC(=O)COC(=O)c1cc(NS(=O)(=O)c2ccc(Cl)c([N+](=O)[O-])c2)ccc1O)C1CC2CCC1C2 (stereo not drawn),-5.7%,i,9.2µM*,i,6.51µM*
S=C(NCCSCc1ccc(Cl)cc1)Nc1ccccc1,3.0%,?,5.1%,i,22.9%
COCCN1C(=O)C(=O)/C(=C(/O)c2ccc(S(=O)(=O)N3CCCCC3)cc2)C1c1ccc(O)c(OC)c1 (stereo not drawn),-0.8%,i,-16.4%,i,8.3%
C=CCOC(=O)C1=C(C)NC(SCC(N)=O)=C(C#N)C1c1ccc(C)cc1 (stereo not drawn),1.3%,i,-11.9%,i,1.0%
CC(=O)Nc1nc2cc3c(cc2s1)OCCO3,4.8%,i,2.0%,?,-2.4%
Cc1ccc([N+](=O)[O-])cc1NC(=S)NC(=O)CC(C)(C)C,7.3%[38.3 µM],18.4µM*,5.8%,i,-3.6%
CC(C)CNC(=O)C(=O)NCC1OCCCN1S(=O)(=O)c1cccs1 (stereo not drawn),-0.7%,i,-9.2%,i,-17.8%
CCOC(=O)CCN(Cc1cccs1)S(=O)(=O)c1ccc(Cl)cc1,3.0%,14.6µM*,-6.7%,i,0.4%
CCOC(=O)Cc1c(C)nc2c(-c3ccc(Cl)cc3)c(C(F)(F)F)nn2c1C,13.6%,i,.,i,.
COc1ccc2[nH]cc(CCNc3ccnc(-c4cccc(NS(C)(=O)=O)c4)n3)c2c1,-1.6%,.,.,.,.
O=C(CCCOc1ccc(Cl)cc1Cl)Nc1cccnc1,1.2%,18.4µM*,-4.5%,i,-0.6%
COc1ccccc1C(=O)NCC(=O)N/N=C/c1cc(Br)ccc1OC(=O)/C=C\c1ccco1,14.5%,?,?,i,16.4µM*
Cc1c(C(C)C)c(=O)n(-c2ccc(S(=O)(=O)NCc3ccccc3)cc2)n1C,-1.3%,2.59µM*,-8.1%,?,25.6%
Cc1nn(-c2ccc(N3CCOCC3)nn2)c(C)c1CCC(=O)Nc1ccc(F)cc1F,-0.2%,.,.,.,.
CCCN(CC(=O)Nc1ccc(Cl)cc1Cl)C(=O)/C=C/c1cc(OC)ccc1OC,0.1%,?,.,i,11.2%
